The compounds below were run on Inhibin beta A chain (activin A) (assay: small molecules binding activin A – biochemical, small-molecule microarray, 635 nm fluorescence scan, primary screen (AID 1107;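 also: mouse activin A protein probed at 4.33 µg/mL on printed slides; score merges bound-protein fluorescence near 667 nm with spot signal-to-noise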)). Details: INHBA, higher = more signal.

| Compound | composite z-score |
| --- | --- |
| CCOC(=O)[C@H](Cc1ccccc1)NC(=O)CCC1CC(OC(=O)NCc2ccc3c(c2)OCO3)CC2(CCCC(COC(=O)NCc3cccc(C(F)(F)F)c3)O2)O1 (stereo not given in full) | 0.321 |
| CC(=O)OC[C@H]1O[C@@H](ON=C[C@@H](C)[C@H](OCc2ccccc2)C(C)C)[C@H](OC(C)=O)[C@@H](OC(C)=O)[C@@H]1OC(C)=O | -1.82 |
| O=C1[C@H]2[C@H]3[C@H](O)[C@H](O)CC(=NOCc4ccccc4)[C@H]3CC[C@H]2C(=O)N1C[C@@H]1CCCO1 | -0.209 |
| CO[C@@H]1COC(=O)[C@@H]2CCCN2C(=O)[C@@H](C)COC(=O)[C@H](COCc2ccccc2)NC(=O)CC=C[C@H]1C | -0.235 |
| C=C(/C(=C/C[C@H](OC(C)=O)c1ccc(OCCO)cc1)c1cnc2ccccc2c1)C(C)C | 1.64 |
| COC(=O)CC=C[C@@H](C)[C@H](OC)c1ccccc1Br | 0.887 |
| COc1ccccc1CN1C(=O)c2ccccc2[C@@H](C(=O)NCC(F)(F)F)[C@@H]1c1ccc(CO)cc1 | 0.218 |
| O=C1[C@H]2[C@H]3[C@H](O)[C@H](O)CC(=NO[C@@H]4O[C@H](CO)[C@@H](O)[C@H](O)[C@H]4O)[C@H]3CC[C@H]2C(=O)N1C1CCCCC1 | -1.65 |
| CC(C)=CCCC(C)=CCON=C1C[C@@H](O)[C@@H](O)[C@@H]2[C@@H]3C(=O)N(C[C@@H]4CCCO4)C(=O)[C@@H]3CC[C@@H]12 | 1.52 |
| C=CC[C@@H]1C=C[C@H](ON=C2c3cc(OC)ccc3O[C@H](c3cccc(OC)c3)[C@H]2O)[C@@H](CO)O1 | -0.0002 |
| CCc1cc2c(nc1CC)CCN(CCC(C)=NOC[C@@H](O)COCc1ccco1)C2 | 2.1 |
| CCN1C(=O)[C@H]2[C@H]3[C@H](O)[C@H](O)CC(=NOC(C)CN4CCCCc5nc(C)c(C)cc54)[C@@H]3CC[C@H]2C1=O (stereo not given in full) | 0.834 |
| COCCOC(=O)N1C(=O)[C@@]2(c3cc(C#CC4(O)CCCCCC4)ccc31)[C@H](c1ccc(OCCO)cc1)N1[C@H](c3ccccc3)[C@H](c3ccccc3)OC(=O)[C@H]1[C@@H]2C(=O)NC[C@H](O)c1ccccc1 | 0.527 |
| CC1CC/C=C\[C@H]2OC34C=CCN(C(C)C)C(=O)[C@H]3N(CCCO)C(=O)[C@@H]4C2C(=O)O1 (stereo not given in full) | -0.476 |
| CCCNC(=O)OC[C@H]1O[C@H](CCON=CC[C@@H]2C=C[C@H](OC(C)=O)[C@@H](COC(C)=O)O2)C=C[C@@H]1Oc1ccc(OC)cc1 | 0.434 |
| Cc1ccc(S[C@]2(C(=O)O)CC(=O)N(Cc3ccccc3)[C@@H]2c2ccc(CO)cc2I)cc1 | 0.84 |
| CC(=O)C[C@H](O)[C@@H](NC(=O)OC(C)(C)C)C(C)C | 0.123 |
| COC(=O)C1=CCC(c2cccc(Cl)c2)O1 (stereo not given) | 1.09 |
| COCCCNC(=O)[C@@]1(CCS(=O)(=O)c2ccccc2)N=C(c2ccc(OCCCO)cc2)O[C@H]1c1ccccc1 | 0.0123 |
| O=C(NN=C1C[C@@H](O)[C@@H](O)[C@@H]2[C@@H]3C(=O)N(c4cccc(Oc5ccccc5)c4)C(=O)[C@@H]3CC[C@@H]12)OCc1ccccc1 | 0.229 |
| CCOC(=O)NN=C1C[C@@H](O)[C@@H](O)[C@@H]2[C@@H]3C(=O)N(C[C@@H]4CCCO4)C(=O)[C@@H]3CC[C@@H]12 | -0.0039 |
| COC(=O)c1c(CC[C@@H](CO)NC(=O)N[C@H](Cc2ccccc2)Cn2cc(-c3ccccc3N)nn2)oc(C(C)=O)c1C(=O)OC | 0.95 |
| CC(CCN1CCc2nc(-c3ccccc3)c(-c3ccccc3)cc2C1)=NOC(C)CN1CCCCc2nc(C)c(C)cc21 (stereo not given) | 1.15 |
| CCCNC(=O)[C@@H]1c2ccccc2C(=O)N(Cc2ccccc2Cl)[C@H]1c1ccc(CO)cc1 | 0.341 |
| COc1ccc(O[C@H]2C=C[C@@H](c3ccccc3)O[C@@H]2COC(=O)CCC(C)=NOCC[C@@H]2C=C[C@H](OC(C)=O)[C@@H](COC(C)=O)O2)cc1 | 1.22 |
| CC(C)OC(=O)C=C1C[C@@H](c2ccc(C#N)cc2)O[C@@H](c2ccc(C#N)cc2)O1 | -0.106 |
| CCCC=C(CCC)[C@@H](NC(=O)c1ccc(-c2ccccc2)cc1)c1ccc(C(=O)OC)cc1 | 0.244 |
| CCCC[C@@H](O)C1=C(C)C[C@H]2C(=O)N(Cc3ccccc3)C(=O)[C@H]2[C@H]1CO | 0.899 |
| COCCNC(=O)OCC1CCCC2(CC(OC(=O)NCCc3ccc(F)cc3)CC(CCC(=O)N[C@@H](C)C(=O)OC)O2)O1 (stereo not given in full) | 0.415 |
| C[N+](C)(C)CCCCCCNC(=O)[C@@H]1C[C@@H]2C(=O)N3CCC[C@H]3C(=O)N2[C@@H]1c1cccc(OCCO)c1 | 1.03 |
